Assay outcomes deposited in PubChem by The Scripps Research Institute Molecular Screening Center.
MOR-DOR ag = agonists of human mu-delta opioid receptor heterodimerization; 0.3% of 340,000 active; AID 504326; cells, OPRM1-OPRD1 heterodimerization, luminescence; activation, % at 9.3 µM; P35372+P41143; in the data active = activation above about 18%
Target sequence (P35372 whole entry, looked up): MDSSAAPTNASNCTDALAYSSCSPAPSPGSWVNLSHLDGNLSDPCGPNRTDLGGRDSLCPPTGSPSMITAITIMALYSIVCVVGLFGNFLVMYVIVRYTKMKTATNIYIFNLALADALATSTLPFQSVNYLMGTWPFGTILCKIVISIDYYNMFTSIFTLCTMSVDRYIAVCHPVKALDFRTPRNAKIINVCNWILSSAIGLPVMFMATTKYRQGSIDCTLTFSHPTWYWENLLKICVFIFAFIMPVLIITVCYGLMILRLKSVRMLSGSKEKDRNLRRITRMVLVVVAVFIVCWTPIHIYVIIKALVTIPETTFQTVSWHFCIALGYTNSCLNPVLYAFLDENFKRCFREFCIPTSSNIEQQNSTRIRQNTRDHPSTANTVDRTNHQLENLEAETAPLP
Target sequence (P41143 whole entry, looked up): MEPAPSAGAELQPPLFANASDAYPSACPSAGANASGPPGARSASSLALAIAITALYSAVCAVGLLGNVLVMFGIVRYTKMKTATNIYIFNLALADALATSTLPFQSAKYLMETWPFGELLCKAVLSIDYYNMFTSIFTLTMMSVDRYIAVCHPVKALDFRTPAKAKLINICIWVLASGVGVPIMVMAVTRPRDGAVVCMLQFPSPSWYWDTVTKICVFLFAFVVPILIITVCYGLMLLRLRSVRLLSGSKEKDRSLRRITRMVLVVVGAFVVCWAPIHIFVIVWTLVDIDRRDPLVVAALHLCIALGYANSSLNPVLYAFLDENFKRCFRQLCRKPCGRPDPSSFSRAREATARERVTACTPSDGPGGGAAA
HTR5A inv ag = HTR5A inverse agonism, opioid heterodimer counter-screen | HTR5A cell line, luminescence | inhibition, % at 9.3 µM | 0.083% of 340,000 active | AID 504634; in the data active = inhibition mostly above about 23%, no sharp cut-off; inactive = mostly below about 18%
HTR5A ag ctr = HTR5A agonism, opioid heterodimer counter-screen | P47898 | HTR5A agonist assay, luminescence, cell-based | activation, % at 9.3 µM | 0.61% of 340,000 active; in the data active = activation mostly above about 9.5%, no sharp cut-off; inactive = mostly below about 7.6%
MOR-DOR inv ag = inverse agonist of human OPRM1-OPRD1 heterodimerization; inhibition, % at 9.3 µM; cell-based MOR-DOR heterodimer luminescence, inverse agonism; 0.21% of 340,000 active; AID 504357; in the data active = inhibition above about 22%, passing the limit was not always enough
Of the large screens only hits and unclear results are named; the others gave an inactive call. Shown are actives, neighbours in structure and some others; about 1.1% of the full set was active somewhere.

Cn1c(-c2c(N)n(C3CCCC3)c3nc4ccccc4nc23)nc2ccccc21	none
CCCNC(=O)C1CCC(CNS(=O)(=O)c2ccc3c(c2)CC(C)N3C(C)=O)CC1 (stereo not drawn)	none
CCC(=O)N1N=C(c2cccc(NS(C)(=O)=O)c2)CC1c1cccs1 (stereo not drawn)	HTR5A ag ctr 14.1
CC(C)CNS(=O)(=O)c1cc(C(=O)N2CCOCC2)c(Cl)cc1Cl	HTR5A ag ctr 10
O=C(c1cc2ccccc2o1)N1CCN(Cc2ccc3c(c2)OCO3)CC1	HTR5A ag ctr 11
COc1ccc(Cl)cc1C(=O)NNC(=O)CSc1nnnn1C	none
NNS(=O)(=O)c1ccc2c(c1)Cc1cc(S(=O)(=O)NN)ccc1-2	HTR5A ag ctr 12
CN(CCO)c1cc(N(C)CCO)c([N+](=O)[O-])cc1[N+](=O)[O-]	HTR5A ag ctr 12
CCOC(=O)C(=CNc1cc(C)nn1-c1ccc(Cl)cc1)C(=O)OCC	HTR5A ag ctr 10
Cc1cccc(N(C)C(=O)CN(C)S(=O)(=O)c2ccc3c(c2)c(=O)n(C)c(=O)n3C)c1	HTR5A ag ctr 12
Cc1ccnc(NC(=O)c2ccccc2[N+](=O)[O-])c1	none
Cc1ccccc1C(=O)c1ccc2c(c1)n(C)c(=O)n2C	HTR5A ag ctr 11.8
Cc1nc2ccc(NS(=O)(=O)c3cccc([N+](=O)[O-])c3)cc2s1	HTR5A ag ctr 9.0
CCC(CC)C(=O)c1c[nH]c(C(=O)NCCc2ccccn2)c1	HTR5A ag ctr 12.9
Cc1cccc(C(=O)NNC(=O)c2ccc3ccccc3c2)c1	none
COc1ccc(CC(=O)Nc2ccc(F)c(F)c2F)cc1S(=O)(=O)N1CCOCC1	none
O=C(OCC(=O)N1CCc2ccccc21)c1c2c(nc3ccccc13)CCCC2	none
O=C(Nc1cc(Sc2ccccn2)cc([N+](=O)[O-])c1)c1ccc(Cl)cc1	MOR-DOR ag 29, HTR5A ag ctr 19
COc1ccc(Nc2nc(S(=O)(=O)c3ccc(C)cc3)c(Cl)s2)cc1	HTR5A ag ctr 12.7
O=C(Nc1nnc(Cc2c[nH]c3ccccc23)s1)c1ccc(Cl)cc1Cl	none
CCOC(=O)c1ccc(NC(=O)c2cccc(S(=O)(=O)N3CCN(C(C)=O)CC3)c2)cc1	HTR5A ag ctr 12
O=C(COC(=O)C1=COCCO1)NCc1ccc(Cl)cc1	HTR5A ag ctr 12.5
Cc1ccccc1OCc1nc(-c2ccc(NC(=O)c3ccco3)cc2)no1	none
CC1(C)Cc2c(c(N3CCOCC3)nc3snc(NC(=O)c4ccccc4)c23)CO1	HTR5A ag ctr 12
CCn1c(Cc2cccs2)nnc1SCC(=O)Nc1ccc(OC)c(OC)c1	HTR5A ag ctr 9.7
Nc1c(Cl)ncnc1N/N=C/c1ccnc2ccccc12	none
O=C(O)c1ccc(N/N=C/c2ccc(-c3ccccc3)cc2)cc1	HTR5A ag ctr 13
CCN(C(=O)COC(=O)CCn1c(C)csc1=O)c1c(N)n(Cc2ccccc2)c(=O)[nH]c1=O	none
CC[C@@H](C(=O)[C@@H](C)[C@@H](O)[C@H](C)[C@@H]1O[C@@H]([C@@H](CC)C(=O)O)CC[C@@H]1C)[C@H]1O[C@]2(C=C[C@@H](O)[C@]3(CC[C@@](C)([C@H]4CC[C@](O)(CC)[C@H](C)O4)O3)O2)[C@H](C)C[C@@H]1C	MOR-DOR ag 104, HTR5A ag ctr 40
Cc1ccc(SCCC(=O)OCC(=O)Nc2ccc(C(N)=O)cc2)cc1	none
C(=N/Nc1nc(-c2ccccc2)cc(-c2ccccc2)n1)/c1cccnc1	none
COc1ccc(S(=O)(=O)N2CCN=C2SCc2cccc(F)c2)cc1	none
CCOc1ccccc1N1CCN(CC(=O)Nc2ccnn2C2CCCC2)CC1	none
CC(C)c1ccc(S(=O)(=O)/N=C2\C=C(NS(=O)(=O)c3ccccc3)C(=O)c3ccccc32)cc1	MOR-DOR inv ag 30.4
CC(C)C[C@H](NC(=O)N1c2ccccc2NC(=O)[C@@H]1C(C)C)C(=O)N[C@@H](Cc1ccccc1)C(=O)O	none
O=C(COC(=O)c1cccs1)Nc1cccc(S(=O)(=O)N2CCCCC2)c1	none
O=c1cc(SCc2ccccc2)nc[nH]1	none
CN(C(=O)CSc1nc2ccccc2o1)C1CCCCC1	none
Cc1ccc2[nH]cc(CCNC(=O)C3CCCO3)c2c1 (stereo not drawn)	HTR5A ag ctr 11
Cc1cc(NC(=O)CN2CCN(S(=O)(=O)c3ccc4ccccc4c3)CC2)no1	HTR5A ag ctr 10.2
CCCCN(Cc1ccco1)C(=O)c1cc2c(=O)[nH]c3ccc(C)cc3c2s1	MOR-DOR ag 20, HTR5A ag ctr 16
CCOc1ccc2oc(C(=O)Nc3ccc(N4CCOCC4)cc3)c(C)c2c1	HTR5A ag ctr 13.8
O=C(CNC(=O)C1CCCCC1)OCC(=O)c1ccc(F)cc1	none
CCCOC(=O)c1ccc(NC(=O)c2cccc(S(=O)(=O)N3CCN(C(C)=O)CC3)c2)cc1	none
CCOC(=O)c1c(-c2ccc(-c3ccccc3)cc2)csc1NC(=O)CCN1CCOCC1	HTR5A ag ctr 11
O=C(CSc1ncnc2c1cnn2-c1ccccc1)NC1CCS(=O)(=O)C1 (stereo not drawn)	none
CC(C)(C)C(=O)N1CCC(O)(CS(=O)(=O)Cc2ccc(Cl)cc2)CC1	HTR5A ag ctr 12.3
COc1ccccc1CC(=O)Nc1cc(OC)c(NC(=O)c2ccccc2)cc1OC	none
O=C1CNCc2[nH]c3ccccc3c2N1c1ccccc1	none
CCOc1ccccc1N=CC1=C(O)CC(c2ccccc2)CC1=O (stereo not drawn)	HTR5A ag ctr 13
COc1ccc(N2CCN(C(=O)c3ccccc3NS(=O)(=O)c3ccc(C)cc3)CC2)cc1	none
COc1ccc(C(=O)c2sc3nc(-c4ccccc4)ccc3c2N)cc1OC	HTR5A ag ctr 17.8
CCC(C)NCCOCCOc1cc(C)c(Cl)c(C)c1 (stereo not drawn)	HTR5A ag ctr 11.5
COc1cc(C(=O)NCCC2=CCCCC2)ccc1OCc1c(C)noc1C	none
N#Cc1cccc(NC(=O)CSc2cccc[n+]2[O-])c1	none
N/C(=N\OC(=O)c1ccc(Cl)cc1)c1cccnc1	HTR5A ag ctr 14
CCS(=O)(=O)c1nc(S(=O)(=O)c2ccc(C)cc2)c(N2CCOCC2)s1	HTR5A ag ctr 11
Cc1ccc2nc(NC(=O)CSCc3ccccc3)sc2c1	HTR5A ag ctr 10.2
O=C(NNc1ncc(C(F)(F)F)cc1Cl)c1c(Cl)cccc1Cl	none
COc1ccc(CNC(=S)Nc2ccc(S(N)(=O)=O)cc2)cc1	none
O=C(CSc1nc(O)cc(=O)n1-c1ccc(Cl)c(Cl)c1)Nc1ccc(Cl)cc1Cl	HTR5A ag ctr 10.4
O=C(Cc1c[nH]c2ccccc12)NCc1ccncc1	HTR5A ag ctr 11
COC(=O)C1=C(C)N(C)C(=O)/C1=C\c1ccco1	none
O=C(NC1CCCCCC1)c1cccs1	none
COC(=O)c1nc2nc(C)cc(C(F)(F)F)n2n1	none
O=C(CNC(=O)c1ccc(F)cc1)NCc1ccc(S(=O)(=O)N2CCOCC2)cc1	none
COc1ccc(-c2ccc(SCC(=O)N3CCCC3)nn2)cc1OC	HTR5A ag ctr 11
CN(CC(=O)NCc1ccco1)CC(=O)Nc1ccc(F)c(F)c1F	HTR5A ag ctr 10.6
CCNC(=S)NNC(=O)CSc1nc2ccccc2[nH]1	none
CN(Cc1ccccc1)C(=O)CCCn1c(=O)[nH]c2cc(Cl)ccc2c1=O	HTR5A ag ctr 13.4
Cc1cnc(C(=O)OCC(=O)N2c3ccccc3CC2C)cn1 (stereo not drawn)	none
